Compound activity: PubChem BioAssay, several laboratories
Compounds with a hit are over-represented: about 12% of the library has one in this group of screens.
L major viab – reduces viability of Leishmania major promastigotes. 9% of 200,000 active. inhibition, % at 10 µM. resazurin fluorescence viability; in the data active = inhibition above about 50%;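 also: promastigotes grown with compound for 44 hours at 28 °C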
INS promoter inh – TRM-6 insulin promoter activity inhibition. TRM-6 cells (human fetal islet line), insulin promoter-eGFP reporter, imaging; reporter expression induced with tamoxifen. inhibition, % at 2 µM. 0.9% of 130,000 active;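 active = inhibition above the mean plus 3 SD, with well images judged a real hit on visual review, cut at about 60% in these data, passing the limit was not always enough; inconclusive = inhibition over the cutoff but images rejected on review; inactive = inhibition not above the cutoff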
ROMK primary – human ROMK K+ channel modulation, primary screen. B-score at 10 µM. Tet-inducible ROMK, thallium flux fluorescence; actives lie on both sides. AID 1918. P48048. 2% of 130,000 active;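 active = signal ratio slope over the read window, or its plate-corrected B-score, at least 3 SD from the plate mean, either direction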;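 also: B-score of the F/F0 ratio slope over 7 to 12 s after thallium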
Target sequence (P48048 whole entry, looked up): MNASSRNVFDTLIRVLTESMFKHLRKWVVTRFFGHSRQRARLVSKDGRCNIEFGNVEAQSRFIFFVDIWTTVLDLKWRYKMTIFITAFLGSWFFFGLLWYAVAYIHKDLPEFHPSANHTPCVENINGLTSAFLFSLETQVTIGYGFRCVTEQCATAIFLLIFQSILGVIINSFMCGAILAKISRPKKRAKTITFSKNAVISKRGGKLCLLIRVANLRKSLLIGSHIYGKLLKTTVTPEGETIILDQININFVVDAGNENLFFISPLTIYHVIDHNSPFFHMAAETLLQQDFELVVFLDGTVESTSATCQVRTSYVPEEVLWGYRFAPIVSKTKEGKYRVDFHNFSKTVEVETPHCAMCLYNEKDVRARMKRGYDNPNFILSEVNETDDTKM
Insulin prom up – MIN6 insulin promoter up-regulation. MIN6 insulin promoter-GFP reporter, high-content imaging; hits give high values. z-score at 5 µM. 0.3% of 190,000 active;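 active = z-score above 3 at 5 µM with at least 500 cells counted in the well; inconclusive = wells under 500 cells, flagged as cytotoxic or low count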
WT yeast gro inh – growth inhibition of WT yeast, mitochondrial fusion screen | AID 1362 | inhibition, % at 10 µM | 2.1% of 190,000 active | mitochondrial fusion phenotypic screen, WT strain; in the data active = inhibition above about 58%; tested in S. cerevisiae
KCC2 mod – modulators of human KCC2 chloride dependent transport; AID 1456; 2.2% of 190,000 active; B-score of Tl+ flux slope (higher = more flux/activation; lower = inhibition) at 10 µM; KCC2 cells, thallium flux FluoZin-2 fluorescence;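 active = thallium flux slope and its plate-corrected score both differing from the plate sample mean at a set confidence after two filtering rounds, in either direction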;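 also: slope of fluorescence scaled to starting intensity during 10 to 20 s after thallium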
KCC2 secondary – confirmation of human KCC2 transport modulators. shares compounds with KCC2 mod. HEK293-KCC2, thallium flux, FluoZin2 fluorescence; hits give high values. normalised thallium flux (F/F0 slope) at 10 µM. 15% of 3,700 active. AID 1713;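 active = thallium flux slope above the same plate's solvent-only control mean plus 3 SD; inconclusive = the two replicate wells disagree; inactive = no significant difference from solvent-only control wells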
KCC2 bumet counter – thallium flux despite bumetanide block in KCC2 cells, secondary assay 3; AID 1714; HEK293-KCC2 + bumetanide/ouabain, thallium flux FluoZin2; hits give high values; normalized thallium flux at 10 µM; 49% of 3,700 active; shares compounds with KCC2 mod;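 active = thallium entry rate above the same plate's blocked-transporter control wells by more than 3 SD; inconclusive = the two repeat wells disagree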;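 also: raw slope of fluorescence over initial fluorescence between 10 and 20 s after thallium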
KCC2 secondary2 – KCC2 (human) modulation, second secondary assay; 23% of 3,700 active; AID 1715; HEK293-KCC2, thallium flux FluoZin2 fluorescence; actives lie on both sides; F/F0 rise rate, 10–20 s post-thallium; shares compounds with KCC2 mod; normalized thallium flux at 10 µM;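 active = thallium flux slope more than 3 SD above or below the plate's solvent-only control mean, mostly below; inconclusive = the two repeat wells disagreed; inactive = no significant shift from solvent-only controls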;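 also: raw slope with 0.1% DMSO as baseline and bumetanide as block control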
HEK293 Tl flux – counter-screen for KCC2 modulators: effect in parental HEK293 cells; shares compounds with KCC2 mod; thallium flux rate (normalised fluorescence) at 10 µM; AID 1716; 46% of 3,700 active; thallium flux FluoZin2, ouabain; baseline-ratio fluorescence slope, 10–20 s after thallium;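 active = thallium flux rate significantly above the same plate's solvent-only control wells, beyond their mean plus 3 SD; inconclusive = the two replicate wells gave conflicting results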
KCC2 ouabain – confirmation of human KCC2 modulators with ouabain | shares compounds with KCC2 mod | HEK293-KCC2, thallium flux FluoZin2 fluorescence; bidirectional: low = inhibitor, high = activator | raw Tl+ flux slope (below DMSO = inhibition, above = activation) at 10 µM | 48% of 3,700 active | AID 1717;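 active = thallium flux slope beyond 3 SD from same-plate DMSO control mean in most replicates, usually higher, sometimes lower; inconclusive = repeat tests gave conflicting results; inactive = no significant difference from controls in most replicates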;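 also: slope of initial-normalized fluorescence between seconds 10 and 20 after thallium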
HEK counter2 – parental HEK flux effect, counter-screen 2; shares compounds with KCC2 mod; HEK293 parental, thallium flux FluoZin-2 fluorescence slope; thallium flux slope at 10 µM; 33% of 3,700 active; AID 1718;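 active = thallium flux slope above the same plate's solvent-control mean plus 3 SD in both duplicate wells; inconclusive = duplicate wells that disagreed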;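 also: run without ouabain in cells lacking the KCC2 cotransporter; slope of fluorescence scaled to its starting value between 10 and 20 s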
Starred values were filed as active, the others as inactive; ? = inconclusive; . = no result shown.

SMILES	L major viab	INS promoter inh	ROMK primary	Insulin prom up	WT yeast gro inh	KCC2 mod	KCC2 secondary	KCC2 bumet counter	KCC2 secondary2	HEK293 Tl flux	KCC2 ouabain	HEK counter2
O=[N+]([O-])c1ccccc1NC(=S)N/N=C/c1ccc(O)c(O)c1	1	.	1.9	-2.1	7	.	.	.	.	.	.	.
CC(C)(C)C(=O)NC(=S)N1CCOCC1	48	42	-0.0069	-0.01	-14	0.68	.	.	.	.	.	.
O=C(Nc1cc(C(F)(F)F)ccc1-n1cncn1)c1ccc(Cl)cc1	-2	-1	-0.074	-0.87	6	0.71	.	.	.	.	.	.
c1coc(CNc2c3c(nc4ccccc24)CCC3)c1	88*	.	-1.6	-0.2	4	7.3*	0.0052	0.0039	0.028	0.0065*	0.016*	0.0099
Cc1ccc2oc(-c3ccc(NC(=O)CC(C)C)cc3)nc2c1	-4	9	.	-0.49	9	-0.33	.	.	.	.	.	.
O=C(CSc1nc2ccccc2c(=O)n1-c1ccc(SC(F)F)cc1)Nc1ccc(N2CCOCC2)cc1	-1	.	-1.2	-0.3	-16	4.5*	0.0096	0.014*	0.03	0.01*	0.024	0.011*
C=CCn1c(O)c(N=NC(=S)Nc2cccc(OC)c2)c2ccccc21	98*	-267	0.47	-3	-1	71*	0.02*	0.11*	0.031	0.041*	0.052*	0.013*
COc1ccc(Nc2ncnc3ccccc23)c(OC)c1	11	60	-1	.	14	0.17	.	.	.	.	.	.
O=C(COc1ccc2ccccc2c1)N/N=C/c1ccccn1	-1	.	-1	-0.12	21	-3.8*	0.0048	0.0051	0.025*	0.007	?	0.01
COc1ccccc1NC(=O)c1sc2ncn(Cc3ccc(C)cc3)c(=O)c2c1C	-4	-4	.	-0.73	-25	.	.	.	.	.	.	.
Cc1ccc(C)c(NC(=S)NCCc2ccc(S(N)(=O)=O)cc2)c1	12	11	.	.	.	0.82	.	.	.	.	.	.
O=C1/C(=C\c2ccco2)NC(=S)N1c1ccccc1	-8	.	-0.25	-0.72	2	15*	0.015*	0.033*	0.034	0.018*	?	0.013*
COc1ccccc1Nc1nnc(SCC(=O)Nc2cc(C)on2)s1	-2	-31	-0.83	0.19	-7	0.15	.	.	.	.	.	.
O=C(Nc1cccc(-c2cn3ccccc3n2)c1)c1cc2ccccc2oc1=O	15	30	.	-0.4	15	.	.	.	.	.	.	.
CCn1c(NC(=O)c2ccccc2)nc2ccccc21	.	.	.	0.07	.	31*	0.0063	0.018*	0.032	0.016*	?	0.016*
Cn1nc([N+](=O)[O-])nc1Sc1cccc2cccnc12	11	.	1	-1.1	-9	7.6*	0.0099	0.023*	0.03	0.013*	0.023	0.01
CCCN(CC(=O)Nc1ccc(C(N)=O)cc1)CC(=O)Nc1cc(Cl)ccc1Cl	-4	6	-0.029	-0.01	-5	1.5	.	.	.	.	.	.
O=C(O)CSc1nnc(CSc2nc3ccccc3s2)n1-c1ccccc1	-7	.	-0.01	-0.66	-8	0.019	.	.	.	.	.	.
